Compound activity: PubChem BioAssay, National Center for Advancing Translational Sciences (NCATS)
A selection: hits, their analogues and other compounds. The true share with any hit is near 11%.
HCV inh = HCV inhibition; Huh7.5.1 HCVcc-Cre infection, luciferase reporter, 44 h; Potency, µM (titrated, usually from 41.8 µM), without a hit: top-dose activity change, negative = inhibition, most hits filed as inhibitors; 340,000 compounds, 3.4% hits
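Compounds are dispensed onto cells plated 4 h earlier at 1,000 per well, with HCVcc-Cre virus (about 0.5 moi) added next. Following 44 h of culture, luminescent signal is measured for 15 sec after 15 min with substrate at room temperature.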
AmpC inh no detg = inhibitors of E. coli AmpC beta-lactamase without detergent. P00811. AmpC nitrocefin hydrolysis, absorbance 480 nm, 0.0001% Triton. Potency, µM (highest dose often 57.1 µM), inactives show at the highest dose activity change, negative = inhibition, actives largely listed as inhibitors. 330,000 compounds, 0.52% hits. AID 485341;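 further: plate controls were no compound for no effect and no enzyme for full effect; nearly all actives have a fitted effect of over 20% in size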
Target sequence (P00811 whole entry, looked up): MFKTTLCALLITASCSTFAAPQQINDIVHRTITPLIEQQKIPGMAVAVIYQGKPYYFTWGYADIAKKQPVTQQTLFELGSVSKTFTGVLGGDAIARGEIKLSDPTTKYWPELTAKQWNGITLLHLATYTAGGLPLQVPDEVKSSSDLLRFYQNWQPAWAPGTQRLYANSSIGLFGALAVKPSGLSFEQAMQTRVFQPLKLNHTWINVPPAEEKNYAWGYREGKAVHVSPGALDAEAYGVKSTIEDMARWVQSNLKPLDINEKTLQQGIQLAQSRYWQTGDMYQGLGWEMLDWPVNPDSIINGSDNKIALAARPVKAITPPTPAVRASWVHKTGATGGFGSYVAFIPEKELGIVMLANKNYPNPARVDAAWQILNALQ
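20 mM phosphate pH 7.0 + 0.01% (detergent screen) or 0.0001% Triton X-100; 5.3 nM AmpC reagent; cpd preinc 15 min RT; nitrocefin (800 uM stock) to start; A480 q20 s × 4 min; Activity was normalised to no-enzyme and no-compound control wells.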
AmpC inh detg = AmpC beta-lactamase inhibition with detergent present. P00811. AmpC hydrolysis of nitrocefin, absorbance 480 nm, 0.01% Triton. Potency, µM (series often up to 114 µM), for inactives: at the highest dose activity change, negative = inhibition, actives largely listed as inhibitors. 370,000 compounds, 0.041% hits. AID 485294;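 further: 0% = no-compound wells and -100% = no-enzyme wells; nearly all actives have a fitted effect of over 25% in size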
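20 mM phosphate pH 7.0 + 0.01% (detergent screen) or 0.0001% Triton X-100; 5.3 nM AmpC reagent; cpd preinc 15 min RT; nitrocefin (800 uM stock) to start; A480 q20 s × 4 min; Activity was normalised to no-enzyme and no-compound control wells.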
AMA1 RON2 block = inhibitors of Plasmodium falciparum AMA1-RON2 interaction; AlphaScreen AMA1-biotinylated RON2 peptide binding; Potency, µM (highest dose often 58.2 µM), for the others: top-dose activity change, negative = inhibition, actives largely listed as inhibitors; 360,000 compounds, 0.2% hits; AID 720542;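 further: 0% = vehicle wells and -100% = peptide control; nearly all actives have a fitted effect of over 45% in size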
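AMA1 (3D7) with his tag at 25 nM final met compounds first, then biotinylated RON2 peptide at 25 nM; detection used donor plus acceptor beads, 10 µg/mL apiece, read by AlphaScreen after 30 min at room temperature.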
Pf growth 48h = inhibits P. falciparum growth in the first generation, 48 h; P. falciparum luciferase growth in erythrocytes, 48 h; Potency, µM (titrated, usually from 28.7 µM), for inactives: at the highest dose activity change, negative = inhibition, hits mostly inhibitors; AID 504832; 310,000 compounds, 5.9% hits
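Cell-based growth assay: transgenic P. falciparum expressing firefly luciferase, cultured in red cells within RPMI 1640 containing 0.5% w/v Albumax, 24 mM bicarbonate and gentamycin. A drop in luciferase activity indicates inhibition.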
Pf growth 96h = inhibits malaria parasite growth, 96 h; P. falciparum luciferase reporter growth, 96 h; Potency, µM (titrated, usually from 28.7 µM), for inactives: at the highest dose activity change, negative = inhibition, usual class: inhibitors; 320,000 compounds, 6.9% hits; AID 504834
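Readout is luminescence from an integrated firefly luciferase in P. falciparum. Red cells, 2% hematocrit and 0.05% parasitemia final, were cultured with compound through two parasite generations (96 hours) at 37 C, 5% CO2.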
* hit, by the source's call; [ ] = dose if it differs, or a comment. The call rests on the fitted dose curve; in most records, active means well fitted curve in the direction sought with a large enough effect; inconclusive means small, poorly fitted or top-dose-only effect, or another doubt; inactive means no such curve, though single readings can be large; an effect the other way counts as inactive or inconclusive. Unless noted, on the % scale 0 is the no-effect control and ±100 the full control effect; potency means the concentration at half of the fitted maximal effect.

Screening CC(C)c1nc(N(C)S(C)(=O)=O)nc(-c2ccc(F)cc2)c1/C=C/C(O)CC(O)CC(=O)O (stereo unspecified) returned Pf growth 48h 1% and Pf growth 96h -14%.
Cc1ccc(S(=O)(=O)Nc2cccc3cccnc23)cc1 was read as HCV inh inconclusive, AmpC inh no detg -23%, AmpC inh detg -10%, AMA1 RON2 block 82% and Pf growth 96h 3.7µM*.
COc1ccc(NC(=O)c2oc3ccc(S(=O)(=O)N(C)C4CCCCC4)cc3c2C)cc1Cl was read as AmpC inh detg -5%.
CC(C)C1=CC2=CC[C@@H]3[C@](C)(CCC[C@@]3(C)C(=O)O)[C@H]2CC1 was read as Pf growth 48h -11% and Pf growth 96h inconclusive.
CC(=O)Nc1ccc(C(=O)N2CCN(S(=O)(=O)c3ccc4c(c3)OCCCO4)CC2)cc1 was read as HCV inh inconclusive, AmpC inh no detg 3%, AmpC inh detg 0%, AMA1 RON2 block 52%, Pf growth 48h inconclusive and Pf growth 96h inconclusive.
`O=C(Nc1ccc(-c2nc3cccnc3s2)cc1)c1ccc(Br)o1` gave HCV inh 11µM*, AmpC inh no detg -17%, AmpC inh detg -15%, AMA1 RON2 block 0%, Pf growth 48h inconclusive and Pf growth 96h inconclusive.
`Nc1ccc(-c2cc(N)n(-c3ccccc3)n2)cc1` gave HCV inh 1%, AmpC inh no detg 13%, AmpC inh detg 5%, AMA1 RON2 block -8% and Pf growth 48h 6.6µM*.
For Cn1c(=O)[nH]c(=O)c2c1nc(N1CCOCC1)n2CC(O)COc1ccc2ccccc2c1 (stereo unspecified) the results were HCV inh 2%, AmpC inh no detg 92%, AmpC inh detg 3%, AMA1 RON2 block 2%, Pf growth 48h -10% and Pf growth 96h 6.6µM*.
For COc1cc2cc(CN(CCc3ccccc3C)C(=S)NCCCN(C)C)c(=O)[nH]c2cc1OC the results were HCV inh inconclusive, AmpC inh no detg 111%, AmpC inh detg 0%, AMA1 RON2 block -2%, Pf growth 48h 13µM* and Pf growth 96h inconclusive.
For COCC(=O)n1nc(-c2ccc(C)cc2)nc1NCc1ccc(F)cc1 the results were HCV inh -8%, AmpC inh no detg -13%, AmpC inh detg inconclusive, AMA1 RON2 block -17%, Pf growth 48h 0%[5.75 µM] and Pf growth 96h 1%.
Screening COc1ccccc1CNC(=O)c1cn(C)c2ccc(S(=O)(=O)N3CCC(C)CC3)cc2c1=O returned AmpC inh detg 0%.
Cc1ccc(Cl)cc1NC(=O)CCn1c(=O)c2cccn2c2cccnc21 was read as AmpC inh detg 15%.
`COc1ccccc1N1CCN(CCCNC(=O)c2nnc(Cc3c(F)cccc3Cl)o2)CC1` gave AmpC inh detg 14%.
For CCOC(=O)Nc1ccc2c(CN3CCN(S(=O)(=O)c4ccccc4F)CC3)cc(=O)oc2c1 the results were HCV inh inconclusive, AmpC inh no detg -14%, AmpC inh detg 2%, AMA1 RON2 block -8%, Pf growth 48h 9.3µM* and Pf growth 96h 10µM*.
O=S(=O)(NCc1nc2cccnc2n1Cc1ccc(F)cc1)c1ccc2c(c1)CCCC2 was read as AmpC inh detg 5%.
For O=C(CSc1ncn[nH]1)N1N=C2/C(=C/c3ccco3)CCCC2C1c1ccco1 (stereo unspecified) the results were HCV inh inconclusive, AmpC inh no detg 12%, AmpC inh detg -4%, AMA1 RON2 block -2% and Pf growth 48h 12µM*.
Screening CCC1C/C(=C\c2cccnc2)C(=O)/C(=C/c2cccnc2)C1 (stereo unspecified) returned HCV inh inconclusive, AmpC inh no detg -15%, AmpC inh detg -18%, AMA1 RON2 block -19%, Pf growth 48h 7.4µM* and Pf growth 96h 21%.
COc1cccc(CNC(=O)C(C)n2ccc3cc(S(=O)(=O)N4CCCCCC4)ccc32)c1 (stereo unspecified) was read as HCV inh inconclusive, AmpC inh no detg -19%, AmpC inh detg 0%, AMA1 RON2 block -11%, Pf growth 48h 7.4µM* and Pf growth 96h inconclusive.
Screening COC(=O)c1ccc(CSc2nc3c(cnn3-c3ccc(F)cc3)c(=O)[nH]2)o1 returned HCV inh -7%, AmpC inh no detg -32%, AmpC inh detg inconclusive, AMA1 RON2 block 1%, Pf growth 48h 13% and Pf growth 96h inconclusive.
For CC1CCc2c(C(=O)NCCN3CCOCC3)csc2C1 (stereo unspecified) the results were HCV inh 1%, AmpC inh no detg 37%, AmpC inh detg 0%, AMA1 RON2 block 8%, Pf growth 48h 60% and Pf growth 96h 8.3µM*.
Screening COC(=O)[C@@H]1[C@@H](C(=O)OC)C2(c3ccccc3-c3ccccc32)N(c2ccc(Cl)cc2)N1C#N returned HCV inh 1.8µM*, AmpC inh no detg 61%, AmpC inh detg inconclusive, AMA1 RON2 block -10%, Pf growth 48h inconclusive and Pf growth 96h inconclusive.
Screening COC(=O)c1ccc(NC(=O)c2cn(-c3ccccc3)nc2-c2ccncc2)cc1 returned HCV inh inconclusive, AmpC inh no detg inconclusive, AmpC inh detg -1%, AMA1 RON2 block 1%, Pf growth 48h 12µM* and Pf growth 96h inconclusive.
